Screens from PubChem BioAssay.
The list is not random: actives were taken first. Their share in the collection is about 2.3%.
697 NFkB inh = lowers PMA/ionomycin-induced NF-kB signal in 697 B cells. 697 B-cell NF-kB luciferase reporter, 16 h. inhibition, % at 4 µM. 330,000 compounds, 0.33% hits. AID 435022; in the data active = inhibition above about 35%
Shn3 3UTR inh = Schnurri-3 reporter inhibition in Clone20 osteoblasts | Clone20 osteoblast Shn3 3'UTR firefly luciferase, 24 h | inhibition, % at 12.5 µM | 360,000 compounds, 0.52% hits | AID 588674;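 active = mean inhibition of at least 75% with every replicate also reaching 75%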;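 also: 0% = median of neutral control wells and 100% = pilot-screen positive control compound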
aSyn UTR inh = 5' untranslated region of α-synuclein, MLPCN primary screen; inhibition, % (tested at 7.5 µM); AID 1813; 300,000 compounds, 0.82% hits; alpha-synuclein 5'UTR reporter, inhibitor activity; in the data active = inhibition above about 60%;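 also: H4 neuroglioblastoma cells stably carrying SNCA 5'UTR luciferase fusion; 0% = DMSO wells and 100% = positive control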
Jurkat NFkB inh = inhibitors of the PMA/ionomycin-induced NF-kB reporter in Jurkat cells; PMA/ionomycin-induced NF-kB luciferase reporter, luminescence; inhibition, % at 4 µM; 330,000 compounds, 0.53% hits; AID 435003; in the data active = inhibition above about 50%
TAG inh = inhibitors of triacylglycerol accumulation; H9c2 cells, Nile Red lipid (TAG) fluorescence; cells loaded with 200 µM oleic acid; inhibition, % at 12.5 µM; 230,000 compounds, 0.66% hits;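 active = pattern-corrected inhibition of lipid staining of at least 50% with the nuclear-stain viability signal not falling by more than 50%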;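 also: 0% = DMSO wells and 100% = triacsin C control wells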
Gli-Sufu antag = blocks Gli-Sufu signaling in a luciferase reporter; Sufu-KO-LIGHT fibroblasts, Gli luciferase reporter luminescence; inhibition, % at 5 µM; 340,000 compounds, 0.74% hits; AID 588413;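 active = inhibition above about 55%, limit read from the data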;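 also: 0% = DMSO-treated cells and 100% = wells with medium but no cells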
Jurkat NFkB conf = inhibitors of the PMA/ionomycin-induced NF-kB reporter in Jurkat cells, retest | shares compounds with Jurkat NFkB inh | Jurkat NF-kB luciferase, 16 h | inhibition, % at 4 µM | 2,700 compounds, 27% hits | AID 435020;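 active = inhibition reaching about 45% at 4 µM in either replicate, limit read from the data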;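 also: plate controls were PMA/ionomycin stimulated DMSO wells for no effect and unstimulated DMSO wells for full effect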
TAG conf = triacylglycerol accumulation inhibition, confirmation | H9c2 lipid accumulation, Nile Red fluorescence; cells loaded with 200 µM oleic acid | inhibition, % at 12.5 µM | shares compounds with TAG inh | 990 compounds, 71% hits;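 active = mean inhibition across replicates of 40% or more; inactive = mean inhibition below 40%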;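 also: plate controls were DMSO only wells for no effect and Triacsin C treated wells for full effect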
* hit, by the source's call.

For CCOc1ccc(C(=O)N2CCCC(c3nc(-c4ccc(C)o4)no3)C2)cc1 (stereo not drawn) the results were 697 NFkB inh 0, Shn3 3UTR inh 15, aSyn UTR inh -9, Jurkat NFkB inh 10 and Gli-Sufu antag 25.
For O=C(COc1ccc(F)cc1Br)N1CCc2ccccc21 the results were 697 NFkB inh -201, Shn3 3UTR inh -64, aSyn UTR inh -86, Jurkat NFkB inh -142, TAG inh 15 and Gli-Sufu antag -99.
For COc1cc(C(=O)N2CCN(c3cc(Cl)ccc3Cl)CC2)cc(OC)c1OC the results were 697 NFkB inh -82, Shn3 3UTR inh 19, aSyn UTR inh 89*, Jurkat NFkB inh 60*, TAG inh 54*, Gli-Sufu antag 24, Jurkat NFkB conf 50* and TAG conf 65*.
Cc1cc(NC(=O)c2cc(-c3ccccn3)nc3ccc(Br)cc23)no1 was read as 697 NFkB inh -8, Shn3 3UTR inh 12, aSyn UTR inh 44, Jurkat NFkB inh 4 and Gli-Sufu antag 2.
For CCc1ccc(OC(C)C(=O)N(Cc2ccco2)C2CCS(=O)(=O)C2)cc1 (stereo not drawn) the results were 697 NFkB inh -5, Shn3 3UTR inh -15, aSyn UTR inh -15, Jurkat NFkB inh -3, TAG inh 11 and Gli-Sufu antag -3.
For Cc1ccc(NC(=O)c2nc[nH]c2C(=O)NCCCCNC(=O)c2[nH]cnc2C(=O)Nc2ccc(C)cc2)cc1 the results were 697 NFkB inh 25, Shn3 3UTR inh 38, Jurkat NFkB inh 50*, TAG inh 66*, Gli-Sufu antag 4, Jurkat NFkB conf 17 and TAG conf 86*.
CCOC(=O)c1ccc(NC(=O)c2nc[nH]c2C(=O)NCCCCNC(=O)c2[nH]cnc2C(=O)Nc2ccc(C(=O)OCC)cc2)cc1 was read as 697 NFkB inh 9, Shn3 3UTR inh 45, Jurkat NFkB inh 67*, TAG inh 122*, Gli-Sufu antag 27, Jurkat NFkB conf 23 and TAG conf 86*.
For Cc1ccsc1/C=C/c1ccc2cccc(O)c2n1 the results were 697 NFkB inh -144, Shn3 3UTR inh -31, aSyn UTR inh -26, Jurkat NFkB inh -148 and Gli-Sufu antag 11.
`O=C(COc1ccccc1-c1ccccc1)N/N=C/c1cccc2ccccc12` gave 697 NFkB inh 22, Shn3 3UTR inh 12, aSyn UTR inh 75*, Jurkat NFkB inh 56*, TAG inh 63*, Gli-Sufu antag 44, Jurkat NFkB conf 51* and TAG conf 36.
Screening COC(=O)c1ccc(Oc2cc(C)nc(SC)n2)cc1 returned 697 NFkB inh -48, Shn3 3UTR inh -10, aSyn UTR inh 27, Jurkat NFkB inh 55*, TAG inh 51*, Gli-Sufu antag 0, Jurkat NFkB conf 42 and TAG conf 41*.
For Cc1cc(=O)oc2cc(OCC(=O)NC(Cc3c[nH]c4ccc(O)cc34)C(=O)O)c(Cl)cc12 (stereo not drawn) the results were 697 NFkB inh -3, Shn3 3UTR inh 8, aSyn UTR inh 11, Jurkat NFkB inh -19 and Gli-Sufu antag 6.
Screening CSC1=NC(C(Cl)(Cl)Cl)N=C(c2ccc(C)cc2)N1 (stereo not drawn) returned 697 NFkB inh -5, Shn3 3UTR inh -7, aSyn UTR inh 118*, Jurkat NFkB inh 70*, TAG inh 56*, Gli-Sufu antag 2, Jurkat NFkB conf 44 and TAG conf 50*.
Screening CCCC(=O)Nc1nc2ccc(NC(=O)c3ccccc3F)cc2s1 returned 697 NFkB inh -76, Shn3 3UTR inh 8, aSyn UTR inh 37, Jurkat NFkB inh 60*, TAG inh 52*, Gli-Sufu antag -38, Jurkat NFkB conf 27 and TAG conf 82*.
`Cc1ccc(/C=N/NC(=O)c2cc(-c3cccnc3)nc3ccccc23)cc1` gave 697 NFkB inh -15, Shn3 3UTR inh 18, aSyn UTR inh 81*, Jurkat NFkB inh 63*, TAG inh 57*, Gli-Sufu antag -3, Jurkat NFkB conf 12 and TAG conf 49*.
Screening COCCOC(=O)c1c(NC(=O)CNC2CCCc3ccccc32)sc(C(N)=O)c1C (stereo not drawn) returned 697 NFkB inh -8, Shn3 3UTR inh 6, aSyn UTR inh 26, Jurkat NFkB inh 11, TAG inh 7 and Gli-Sufu antag 7.
For Cc1ccc(Nc2nc(-c3ccc(F)cc3)cs2)nc1 the results were 697 NFkB inh -187, Shn3 3UTR inh -136, aSyn UTR inh -175, Jurkat NFkB inh -175, TAG inh 10, Gli-Sufu antag -81 and Jurkat NFkB conf -81.
For Cc1cc(NC(=O)c2cc(-c3ccncc3)nc3c(C)cccc23)no1 the results were 697 NFkB inh -26, Shn3 3UTR inh -19, aSyn UTR inh 32, Jurkat NFkB inh 52*, TAG inh 64*, Gli-Sufu antag 0, Jurkat NFkB conf 23 and TAG conf 66*.
Screening Cc1ccc(N/C=C/c2onc(C)c2[N+](=O)[O-])cc1 returned 697 NFkB inh -243, Shn3 3UTR inh -127, aSyn UTR inh -134, Jurkat NFkB inh -221, TAG inh -5, Gli-Sufu antag -115 and Jurkat NFkB conf 8.
`Nc1ccc(C(=O)N2CCCC2)cc1CS(=O)(=O)c1ccc(Cl)cc1` gave 697 NFkB inh -12, Shn3 3UTR inh -9, aSyn UTR inh 15, Jurkat NFkB inh 4, TAG inh -1 and Gli-Sufu antag -1.
O=C(/C=C/Nc1cccc([N+](=O)[O-])c1)c1cccs1 was read as 697 NFkB inh -120, Shn3 3UTR inh -102, aSyn UTR inh -279, Jurkat NFkB inh -158, Gli-Sufu antag -10 and Jurkat NFkB conf -79.
For CCCCCC(=O)Nc1ccc(N2CCN(C(=O)CCC)CC2)cc1 the results were 697 NFkB inh 5, Shn3 3UTR inh 5, aSyn UTR inh 33, Jurkat NFkB inh 16, TAG inh 10 and Gli-Sufu antag 2.
CCOc1ccc(C(=O)NC(=S)Nc2cccc(S(=O)(=O)NC3=NCCC3)c2)cc1 was read as 697 NFkB inh 5, Shn3 3UTR inh 7, aSyn UTR inh 111*, Jurkat NFkB inh 60*, TAG inh 51*, Gli-Sufu antag -1, Jurkat NFkB conf 34 and TAG conf 57*.
Screening COc1cccc(NC(=O)CSc2nnc(-c3ccc(C)cc3)o2)c1 returned 697 NFkB inh -30, Shn3 3UTR inh -48, aSyn UTR inh -114, Jurkat NFkB inh -185, TAG inh -14, Gli-Sufu antag -22 and Jurkat NFkB conf -24.
Screening O=C(N/N=C/c1ccc2c(c1)OCO2)c1cc(-c2ccncc2)nc2ccccc12 returned 697 NFkB inh -36, Shn3 3UTR inh -1, aSyn UTR inh -5, Jurkat NFkB inh 57*, TAG inh 54*, Gli-Sufu antag 11, Jurkat NFkB conf 3 and TAG conf 67*.
